Experimental data taken from PubChem BioAssay.
Values without a mark were called inactive.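 The calls were made as follows: active = viability loss from added drug above about 55%, and viability with drug at most 40%, in both replicates (limit read from the data, passing the limit was not always enough); inconclusive = both conditions met in only one replicate; inactive = neither replicate meets both conditions.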

experiment: MRP1 drug-resistance reversers in H69AR cells – cell-based, doxorubicin co-treatment, pilot screen (AID 601); conditions: H69AR cells + 2 uM doxorubicin, CellTiter-Glo, 72 h; at 10 µM; stronger effect = higher value

Structure (SMILES) | differential viability (reversal) [%]
CC1/C(=N/O)C(CN(C)C)C2CC1C2(C)C (stereo not given) | 31.7
O=C(Nc1cccc(F)c1)c1ccc2c(c1)OCO2 | 13.4
COc1ccccc1N=Cc1nc(-c2ccccc2)oc1OC(C)=O | -13.8
CC(=O)Nc1ccc(S(=O)(=O)NCc2cn3c(C)csc3n2)cc1 | 20.4
O=C(c1ccccc1Br)N1CCN(c2ccccc2)CC1 | 12.9
COc1cccc(OC)c1C(=O)Nc1ccc(CN2CCCCC2)cc1 | 8.96
O=C(Cn1nnc(-c2ccccc2)n1)Nc1ccccc1N1CCOCC1 | 0.8
CCCCSc1cc(C)nc2ncnn12 | -1.97
COCCn1c(C)cc(C(=O)COC(=O)CCN2C(=O)c3ccccc3C2=O)c1C | 5.55
Cc1cc(=O)n(CC(C)C)c(O)c1C#N | 0.33
Cc1nc2cc(Cl)ccc2n1CCO | 7.68
CCCN1CCN(C(=O)Cn2c(=O)oc3cc(S(=O)(=O)NCc4ccccc4)ccc32)CC1 | 7.88
COc1ccc2cc(C#N)c(SCC(=O)N3CCCC3)nc2c1 | -5.28
CCn1c(=O)cc(OCC(=O)NC2CCCCC2)c2ccccc21 | 9.56
CC(C(=O)Nc1ccccc1-c1ccccc1)N1CCN(C(=O)c2ccco2)CC1 (stereo not given) | 8.3
Cc1c(C(=O)NCc2cccnc2)sc2ncn(CC(=O)N3CCCCC3C)c(=O)c12 (stereo not given) | 1.24
O=C(c1cn(-c2ccccc2)nc1-c1cccs1)N1CCN(c2ccccn2)CC1 | -40
CCOc1ccc2[nH]c(=O)c(C(c3nnnn3Cc3ccco3)N3CCC(C)CC3)cc2c1 (stereo not given) | -1.93
c1ccc(-c2nnc(-c3ccco3)n2-c2ccccc2)cc1 | -10.6
N#Cc1ccccc1NC(=O)CSc1nnc(-c2ccccc2)n1-c1ccccc1 | -63.4

Structure (SMILES) | differential viability (reversal) [%]
Cc1ccc(-n2cnnn2)c2cccnc12 | 7.82
Cc1ccc(-c2[nH]nc3c2C(c2ccc(OC(=O)N4CCOCC4)cc2)C(C#N)=C(N)O3)cc1 (stereo not given) | -10.4
CC(C)=CC(=O)N1CCCc2ccccc21 | 5.13
CCOC(=O)c1cc2n(n1)C(C(F)(F)C(F)(F)F)CC(C)N2 (stereo not given) | 4.36
c1ccc(-c2ccccc2OCCn2cncn2)cc1 | 15.9
CC(C)Cn1c(N)c(C(=O)COC(=O)c2ccc3c(c2)OCCO3)c(=O)n(C)c1=O | -6.76
COc1ccc(Cn2c(CCCO)nc3ccccc32)cc1OC | 14.2
CN(C)C(=O)N1CCCC(C(=O)NCc2ccccc2)C1 (stereo not given) | -18.9
O=C(CN1C(=O)c2cccc3cccc1c23)N1CCN(c2ccccc2)CC1 | 23.3
CC(C)(C)OC(=O)NCCc1nnc(SCC(=O)c2ccc(Cl)cc2)o1 | 13
CCOC(=O)N1CCN(c2c(N3CCN(c4ccccc4OC)CC3)c(=O)c2=O)CC1 | 8.68
Cn1c(=O)c2ncn(CC(=O)NCCOc3ccc(C(C)(C)C)cc3)c2n(C)c1=O | -17.6
COc1ccc(-c2cc(C(=O)NCc3ccc(Cl)cc3)no2)cc1OC | 0.66
CCOC(=O)c1ccc(NC(=O)CCNc2c(N3CCCC3)c(=O)c2=O)cc1 | 0.27
CCOC(=O)CSc1nnc(CCc2nc3ccccc3[nH]2)n1C | 1.34
CCOc1ccc(-c2nnn(CCC(=O)O)n2)cc1OC | 12.1
CCCCNC(=O)CN(C1CCCCC1)S(C)(=O)=O | 11
CCOCCCNC(=O)C1CCC(=O)N1CCc1ccccc1 (stereo not given) | -12.8
OC(COc1ccc2ccccc2c1)CN1CCOCC1 (stereo not given) | -2.29
COc1ccccc1CN1C(=O)CCC1(C)C(=O)NC1CCCCCC1 (stereo not given) | 2.86
